# Vif-APOBEC3F blk: Vif-A3F binding inhibition | HeLa A3F-eYFP + Vif (tagged APOBEC3F with the HIV-1 protein that degrades it), YFP fluorescence increase | Potency, µM (top dose mostly 46.1 µM), for the others: top-dose activity, negative = active | 390,000 tested, 0.2% active; further: potency means the concentration at half of the fitted maximal effect; % of control where 0% means no effect; nearly all actives have a fitted effect of over 65% in size
#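 Fluorescence increase (Ex 488/Em 500-530) after overnight compound treatment at 37 deg C flags inhibition of Vif-driven A3F-eYFP loss in stable HeLa A3F-eYFP/Vif cells seeded overnight beforehand.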
# A-T KAP1 phos: potential ataxia-telangiectasia treatments restoring KAP-1 phosphorylation. 320,000 tested, 0.19% active. Potency, µM (series often up to 57.5 µM), for the others: top-dose activation, usual class: activators. F2112 A-T fibroblasts, KAP-1 phosphorylation AlphaLISA; neocarzinostatin DNA damage 30 min before lysis. AID 485349; further: potency means the concentration at half of the fitted maximal effect; % of control where 0% means no effect; nearly all actives have a fitted effect of over 45% in size
#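 hTERT-immortalized A-T patient fibroblasts (F2112), 500 cells/well in OPTI-MEM, 1% FBS, got compounds for 60 min, then NCS for 30 min at 37C. Lysates were then assayed for phospho-KAP-1 by AlphaLISA (anti-pKAP1 donor, anti-KAP1 acceptor beads), 6 hr at 25C.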
# TRPML1 inh: blocks the human TRPML1 channel | TRPML1-inducible cells, Ca2+ dye fluorescence, FDSS; stronger effect = lower value; inhibition of EC80 agonist-evoked calcium signal | 390,000 tested, 0.02% active | activity change, negative = inhibition, % (concentration not given with the values) | AID 624415 | Q9GZU1; in the data active means activity change below about -50%; inconclusive means between about -30% and that limit;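 further: stimulus is agonist 54-4 at its EC80 concentration; on the % scale 0 is the no-effect control and ±100 the full control effect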
# Target sequence (Q9GZU1 whole entry, looked up): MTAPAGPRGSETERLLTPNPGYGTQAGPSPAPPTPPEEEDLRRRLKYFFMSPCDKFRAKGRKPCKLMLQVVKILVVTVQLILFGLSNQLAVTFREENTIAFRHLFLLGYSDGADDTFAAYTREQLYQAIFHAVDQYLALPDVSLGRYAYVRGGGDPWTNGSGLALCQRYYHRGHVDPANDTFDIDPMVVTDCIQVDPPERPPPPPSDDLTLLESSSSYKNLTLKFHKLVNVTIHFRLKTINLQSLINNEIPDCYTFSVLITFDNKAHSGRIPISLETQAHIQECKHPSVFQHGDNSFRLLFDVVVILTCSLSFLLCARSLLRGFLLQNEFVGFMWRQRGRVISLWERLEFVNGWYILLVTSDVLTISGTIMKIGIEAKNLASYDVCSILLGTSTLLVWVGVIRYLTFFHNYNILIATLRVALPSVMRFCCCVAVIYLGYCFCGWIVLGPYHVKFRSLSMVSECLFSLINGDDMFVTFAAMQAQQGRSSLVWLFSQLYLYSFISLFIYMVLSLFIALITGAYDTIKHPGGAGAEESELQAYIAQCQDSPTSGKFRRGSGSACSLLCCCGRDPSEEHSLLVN
#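 Calcium fluorescence in TRPML1-DL cells induced overnight with Tet: a 110 s read after compound pin addition, then a 110 s antagonist read after challenge with 54-4 at 4 uM final (EC80).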
# Vif-A3G inh: inhibitors of Vif-APOBEC3G interaction. HeLa A3G-eYFP + Vif (tagged APOBEC3G with the HIV-1 protein that degrades it), YFP fluorescence, overnight. Potency, µM (titrated, usually from 46.1 µM), inactives show at the highest dose activity, negative = active, most hits filed as inhibitors. 410,000 tested, 0.076% active. AID 602310; further: potency means the concentration at half of the fitted maximal effect; on the % scale 0 is the no-effect control and ±100 the full control effect; nearly all actives have a fitted effect of over 60% in size
#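 HeLa cells stably expressing Vif and C-terminally eYFP-tagged A3G, seeded overnight at 37 deg C, then exposed to compound by pintool overnight at 37 deg C. Rise in yellow fluorescence (Ex 488/Em 500-530, Acumen) marks blocked Vif-driven A3G degradation.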
# TRPML1 agonist: activates the human TRPML1 channel; Q9GZU1; TRPML1-expressing cells, Ca2+ dye fluorescence, FDSS; activation, % (no concentration beside the values); 410,000 tested, 0.12% active; AID 624414; in the data active means activation above about 50%; inconclusive means mostly about 30% to 49%; further: 0% is about no effect
#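 Agonist activity was taken from a 110 s kinetic Ca2+ dye read on the FDSS after pinning compounds onto TRPML1-DL cells. The cells were seeded at 1,500/well with Tet inducer, incubated about 16 h, then dye-loaded at room temperature.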
# Starred values were filed as active, the others as inactive; ? = inconclusive; . = no result shown. This is a sample that favours compounds with a hit; in the whole collection about 0.54% have one here. Unless noted, the call rests on the fitted dose curve; in most records, active means well fitted curve in the direction sought with a large enough effect; inconclusive means small, poorly fitted or top-dose-only effect, or another doubt; inactive means no such curve, though single readings can be large; an effect the other way counts as inactive or inconclusive.
SMILES,Vif-APOBEC3F blk,A-T KAP1 phos,TRPML1 inh,Vif-A3G inh,TRPML1 agonist
Cc1ccc(-c2csc(C(O)c3cccc(Cl)c3)n2)cc1C (configuration not stated),.,.,.,-13%,0
Cc1ccc(N2C(=O)[C@@H]3[C@H](C2=O)[C@H]2C=C(C(=O)c4ccccc4)C=CN2[C@@H]3C(=O)c2ccc(Cl)cc2)cc1,11µM*,-5%,9,-15%,1
CC1CC(C)CN(S(=O)(=O)c2ccc(C(C)(C)C)cc2)C1 (configuration not stated),-2%,7%,-13,0%,56*
Cc1c(NC(=O)c2ccc(Cl)cc2)cc(C(C)C)c(O)c1S(=O)(=O)c1ccccc1,0%,.,-13,0%,0
c1ccc(N=NC2=NN(c3ccccc3)CS2)cc1,4µM*,.,-4,3%,1
O=C(O)CCCNc1cc(N2CCN(C(=O)c3ccco3)CC2)c2noc3c2c1C(=O)c1ccccc1-3,?,-9%,12,22µM*,1
N#Cc1cc(C(=O)c2ccccc2O)cn(-c2nccs2)c1=O,?,-4%,-23,?,64*
Cc1ccc(/C=C/C(=O)Nc2ccc([N+](=O)[O-])cc2)o1,-7%,7%,2,3%,0
O=C(NNC(=O)c1cccc(Br)c1)Nc1ccc(Cl)cc1,11%,28µM*,-3,-3%,1
CCOCCCNC(=O)/C(C#N)=C/c1ccc([N+](=O)[O-])o1,13µM*,-5%,6,?,1
CCC(=O)N1c2ccc(S(=O)(=O)NCc3cccc(OC)c3)cc2CC1C (configuration not stated),0%,.,8,-3%,0
CCN1CCc2c(sc(NC(=O)c3ccc(S(=O)(=O)N(CC)c4ccccc4)cc3)c2C(N)=O)C1,?,-5%,-8,?,61*
Cc1ccc(Cn2cccc(-c3nc4ccccc4s3)c2=O)cc1,-11%,28µM*,28,1%,5
COc1ccc(C)cc1NCc1nnc2n1CCCCC2,6%,.,3,3%,1
CCCCN(C)C(=O)C1CCCN(c2ncnc3onc(C)c23)C1 (configuration not stated),-7%,.,19,2%,2
O=C(CN1C(=O)CSc2ccc(S(=O)(=O)N3CCCC3)cc21)NCc1ccccc1Cl,11%,.,8,4%,2
CCOc1ccc(CCN2C(=O)C(=O)N([C@H](CCCN(C)Cc3ccccc3)CNCc3ccccc3)C[C@@H]2C(C)C)cc1,.,40µM*,.,.,.
COc1ccc(NC(=O)Cn2c(=O)n(Cc3nc(-c4ccccc4)no3)c(=O)c3ccccc32)cc1Cl,0%,.,20,4%,-1
CCOc1ccc(NC(=O)CCc2c(C)nc3cc(-c4ccc(Cl)cc4)nn3c2C)cc1,1%,.,43,6%,0
CCOC(=O)c1cn(Cc2ccccc2)c(C(=O)OC(C)(C)C)c1O,-2%,.,-5,-6%,60*
COC(=O)c1sc2ccccc2c1S(=O)(=O)N1CCN(c2ccc(C(C)=O)cc2)CC1,-1%,.,4,-5%,1
Cc1ccc2c(c1)c1c(c(=O)n(Cc3ccccc3)c(=O)n1CC(=O)NCc1ccccc1Cl)n2C,1%,.,15,-1%,0
C[C@@H]1C[C@@H]2OC(=O)[C@]3(C)[C@H]2[C@@H](OC3(C)O)[C@]2(C)C(=O)C=C[C@H]12 (some centres not stated),-3%,40µM*,27,-17%,-1
Cc1ccc(Nc2nc3ccccc3c(=O)s2)cc1C,2%,3%,-8,2%,2
Clc1ccc(/C=C/c2ccnc3ccccc23)c(Cl)c1,.,.,.,-2%,0
SMILES,Vif-APOBEC3F blk,A-T KAP1 phos,TRPML1 inh,Vif-A3G inh,TRPML1 agonist
CN(C)c1ccc(/C=C/c2cc(/C=C/c3ccc(N(C)C)cc3)c3ccccc3n2)cc1,.,.,.,2.8µM*,?
CCOC(=O)N1CCN(CC(=O)N2c3ccccc3Sc3ccccc32)CC1,-20%,18µM*,0,3%,1
CCSc1nnc(-c2ccncc2)o1,0%,-4%,-3,-1%,0
Cc1cccc2cc3c(N)c(C(=O)N4CCOCC4)sc3nc12,22µM*,5%,0,?,0
CC(C)CCNC(=O)c1ccc2c(c1)NC(=O)C(CS(=O)(=O)Cc1cccc(Br)c1)N2 (configuration not stated),11µM*,.,-20,?,1
Nc1c(C(=O)Nc2ccc(S(=O)(=O)N3CCCC3)cc2)sc2nc3ccc(OC(F)(F)F)cc3cc12,22µM*,-4%,0,?,4
N/C(=N\O)c1cn(Cc2ccccc2Cl)c2ccccc12,-13%,-9%,12,1%,-1
COc1cc2c(cc1OC)C(C)N(C(=O)c1ccc(Cl)c(S(=O)(=O)N3CCCCC3)c1)CC2 (configuration not stated),1%,-3%,4,1%,1
O=C(C1=C(O)C(=O)N(CCc2ccccc2)C1c1ccncc1)c1cc2ccccc2o1 (configuration not stated),-11%,-1%,-18,1%,1
CCC(=O)Nc1nnc(S(=O)(=O)N(C)Cc2ccc(Cl)cc2)s1,10%,.,16,3%,1
CCCCNC(=O)CN1CCN(c2ncc(NC(=O)c3ccc(Cl)cc3)cc2C(=O)O)CC1,.,.,-10,.,3
Cc1cccc(C(=O)NC(=S)N2CCc3ccccc3C2)c1,8.9µM*,2%,-14,1%,2
O=C(OCCC12CC3CC(CC(C3)C1)C2)c1ccc(NCc2cc(O)ccc2O)cc1,?,.,-10,?,0
O=C(Nc1ccc(Oc2ccsc2C(=O)O)cc1)c1ccccc1,3%,50%,20,-1%,2
Cc1ccc(C(=O)NCC(=O)OCC(=O)Nc2ncc(C(F)(F)F)cc2Cl)cc1,3%,-6%,-12,8%,1
CSc1ccc(/C=C2\C=Cc3ccccc32)cc1,.,.,.,2%,-1
COc1ccc(C2CC(c3ccccc3)=NN2c2ccc(N)cc2)cc1 (configuration not stated),-9%,2%,2,-12%,0
O=C(CSc1n[nH]c(-c2ccncc2)n1)Nc1ccc(Br)cc1,-11%,20µM*,-15,-5%,1
CC(C)(C)C(=O)NC(=S)NNC(=O)c1ccc(Cl)cc1Cl,3%,-2%,19,0%,66*
Cc1ccc(S(=O)(=O)N2CCOCC2)cc1C(=O)N(C)CCOc1ccc(Cl)cc1,-10%,22µM*,-4,0%,1
O=C(Nc1nnc(-c2ccc3c(c2)CCCC3)o1)c1c(F)cccc1F,25µM*,-2%,11,-5%,0
CCCCCCC[n+]1ccc(/C=C/c2c(C)[nH]c3ccccc23)cc1,.,.,.,8%,57*

# Screens deposited in PubChem by National Center for Advancing Translational Sciences (NCATS).
